The list is not random: actives were taken first. Their share in the collection is about 2.6%.
BRCA1 expr up: increases BRCA1 expression | MCF7-BRCA1-FFLuc reporter, luminescence, 48 h; response scale: scaled: vehicle 0%, 10 µM genistein 100% | Potency, µM (doses to about 46.1 µM), actives largely listed as activators | hit rate 1.1% among 380,000 | AID 624202; note: nearly all actives have a fitted effect of over 80% in size
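Luminescence from a BRCA1-driven firefly luciferase in MCF7 cells was read after 48 h compound exposure at 37 C. Data normalized against DMSO and a 10microM genistein activation control, then curve-fitted across the titration.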
GLP-1R inv ag: inverse agonists of human GLP-1 receptor. Potency, µM (top dose mostly 38.3 µM), most hits filed as inhibitors. P43220. hit rate 1.6% among 410,000. HEK293 GLP-1R CRE-luciferase, luminescence, 24 h; GLP-1R form is constitutively active; note: nearly all actives have a fitted effect of over 55% in size
Target sequence (P43220 whole entry, looked up): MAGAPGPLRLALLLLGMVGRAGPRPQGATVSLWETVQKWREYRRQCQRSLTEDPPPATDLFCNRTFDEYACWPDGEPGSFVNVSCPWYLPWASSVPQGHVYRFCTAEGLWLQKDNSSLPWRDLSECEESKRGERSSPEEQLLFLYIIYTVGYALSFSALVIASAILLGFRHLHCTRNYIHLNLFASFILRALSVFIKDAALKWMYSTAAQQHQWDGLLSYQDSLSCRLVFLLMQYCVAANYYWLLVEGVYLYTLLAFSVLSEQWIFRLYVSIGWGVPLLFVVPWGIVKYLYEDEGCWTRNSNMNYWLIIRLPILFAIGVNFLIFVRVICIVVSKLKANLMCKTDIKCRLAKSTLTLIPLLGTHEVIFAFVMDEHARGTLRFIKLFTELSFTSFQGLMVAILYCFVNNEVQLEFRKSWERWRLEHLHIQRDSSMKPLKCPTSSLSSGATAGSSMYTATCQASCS
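Using stably transfected HEK293 (constitutively active GLP-1R, cAMP-luciferase reporter), compounds were incubated 24 hr and luciferase measured by luminescence.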
GLP1R cytotox: cytotoxicity in counter-screen for GLP-1R inverse agonists | HEK293 cAMP-luciferase reporter cells, luminescence, 24 h | Potency, µM (highest dose often 38.3 µM), hits mostly inhibitors | hit rate 0.13% among 410,000;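 note: loss of luciferase light is scored as toxicity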
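Here, cytotoxicity is scored as loss of luminescence. The MLSMR collection was tested on cells seeded in medium containing 10% Nu serum, with a 24 hr compound exposure preceded by 12 hours of culture.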
GLP-1R agonist: agonists of human GLP-1 receptor; P43220; HEK293 GLP-1R CRE-luciferase, luminescence, 4-6 h; cells express a hypersensitive GLP-1R form; Potency, µM (top dose mostly 45.6 µM), usual class: activators; hit rate 0.007% among 380,000; AID 624172
A number is an active result; – = inactive; ? = inconclusive; · = not tested or not shown. Calls come from the whole dose curve; as a rule, active = well fitted curve in the direction sought with a large enough effect; inconclusive = small, poorly fitted or top-dose-only effect, or another doubt; inactive = no such curve, though single readings can be large; an effect the other way counts as inactive or inconclusive.

SMILES	BRCA1 expr up	GLP-1R inv ag	GLP1R cytotox	GLP-1R agonist
COc1ccccc1-c1sc2cc3c(cc2c1-c1ccc(OCCN2CCCCC2)cc1)OCO3	–	12.6µM	?	–
Cn1c(SCc2ccc(F)cc2)nc2ccc(C(=O)NCc3ccc(F)cc3)cc21	·	?	–	·
COc1ccc(C(=O)Nc2cccc(C(=O)NCc3ccccc3)c2)cc1	–	–	–	–
CCc1ccc(CNC(=O)CCSCc2ccccc2F)cc1	·	–	–	·
CC(C)OC(=O)c1ccc(NC(=O)C2C3CC4OC(=O)C2C4C3)cc1 (stereo not drawn)	7.1µM	–	–	–
COc1ccccc1CNC(=S)NCc1ccc(Cl)cc1	–	10µM	–	–
O=C1C(Cl)=C(NCC2CCCO2)C(=O)N1CCc1ccccc1 (stereo not drawn)	7.94µM	–	–	?
Cc1cc(OCC(=O)N(C)Cc2ccccc2)ccc1Cl	?	?	–	–
CC(=O)c1ccc(NC(=O)c2cc(Cl)sc2Cl)cc1	4µM	–	–	–
CSc1ccccc1NC(=O)c1cc(-c2ccc3c(c2)OCO3)on1	–	–	–	–
Cc1ccc(C)n1-n1cnc2sc(-c3ccccc3)cc2c1=O	–	–	–	–
Cc1cc(Sc2nnc(/N=C/N(C)C)s2)c2ccccc2n1	–	3.16µM	–	–
CCN(CC)CC(O)COC(c1ccccc1)c1ccccc1 (stereo not drawn)	–	–	–	–
CC(C)CNC(=O)c1ccccc1NC(=O)CCSc1ccccc1	–	7.1µM	–	–
COc1cc(/C=C/c2ccc3ccccc3n2)cc(OC)c1OC	–	·	·	·
O=C(CCCSc1ccc(Cl)cc1)Nc1ccccc1O	–	?	–	–
CN(C)/C=C1\SC(=S)N(c2ccc(Br)cc2)C1=O	10µM	–	–	–
COC(=O)c1ccc2nc(-c3cccc(N)c3)cn2c1	–	5.6µM	–	–
Cc1cc(C)c(NC(=O)c2sc3nc(C)cc(C)c3c2NC(=O)c2ccccc2)c(C)c1	·	–	–	·
CC(NCC(=O)Nc1ccccc1C(=O)NC1CC1)c1cccs1 (stereo not drawn)	–	–	–	–
CCCc1ccc(S(=O)(=O)N2CCN(C(C)C(=O)NCc3ccc(OC)cc3)CC2)cc1 (stereo not drawn)	–	10µM	–	–
CN(C(=O)CSc1nc2ccc(NC(=O)COc3ccc(F)cc3)cc2s1)c1ccccc1	·	11.2µM	?	·
O=[N+]([O-])c1cccc(/C=N/NC2=NCCCCC2)c1	–	–	–	–
O=C(O)c1cc(N/N=C/c2ccc(-c3ccccc3)cc2)ccc1Cl	?	–	–	–
O=S(=O)(c1ccc(NC(=S)Nc2ccccc2)cc1)N1CCOCC1	–	–	–	–
SMILES	BRCA1 expr up	GLP-1R inv ag	GLP1R cytotox	GLP-1R agonist
Cc1ccc(C)c(Cn2c3ccccc3c3cnn(CC(=O)NCc4ccccc4)c(=O)c32)c1	·	–	–	·
COc1ccc(C2/C=C\CN(C(=O)C3CC3)[C@H](Cc3ccccc3)C(=O)N2Cc2ccc(F)cc2)cc1 (stereo partly drawn)	–	?	–	–
CCN(CC)c1cc(C)c2cc(NC(=O)c3cccc(OC)c3)ccc2n1	–	10µM	–	–
CCOc1ccc(OCCNC(=O)c2cc(C3CC3)nc3c2cnn3C(C)C)cc1	–	8.9µM	–	–
Cc1nc2cc(-c3ccc(Br)cc3)[nH]n2c(=O)c1Cl	4.5µM	–	–	–
Cc1cc(N/N=C/c2ccc(F)cc2)nc(-n2nc(C)cc2C)n1	–	?	?	–
NC(=O)CC(NC(=O)c1ccc(Br)cc1)c1ccc(N2CCCCCC2)c([N+](=O)[O-])c1 (stereo not drawn)	–	11µM	–	–
Cc1ccc(/C=N/Nc2ccccn2)s1	11µM	–	?	–
O=C(CSCc1ccccc1F)NCc1ccccc1	7.1µM	–	–	–
COc1ccc(OC)c(-c2nnc3n2N=C(c2ccc(OC)c(OC)c2)CS3)c1	–	·	·	2.2µM
COc1ccc(NC(=O)Cn2c(=O)n(-c3ccc(CC(=O)NCC4CCCO4)cc3)c(=O)c3ccccc32)c(OC)c1 (stereo not drawn)	–	–	–	–
CS(=O)c1ccccc1-c1nc(-c2cccc(Cl)c2)no1 (stereo not drawn)	–	–	–	–
O=C(N/N=C(\CC(=O)c1cccs1)C(F)(F)F)c1cccnc1	–	2.24µM	–	–
COc1ccc(C2/C=C\CN(C(=O)c3ccc(C)cc3)[C@H](Cc3ccccc3)C(=O)N2Cc2ccc(F)cc2)cc1 (stereo partly drawn)	–	10µM	–	–
CCCOc1ccc(CC2CCC(=O)NC2=O)cc1 (stereo not drawn)	–	–	–	–
O=C(COc1ccccc1C(=O)Nc1ccccc1)Nc1ccc2ccccc2c1	–	·	·	·
CCC(Cn1nnc2ccccc2c1=O)NC(=O)Nc1cc(C)cc(C)c1 (stereo not drawn)	·	–	–	·
CCOC(=O)Nc1ccc(/C=C/c2ccnc3ccccc23)cc1	–	·	·	·
Cc1ccc(C)c(OCCC(=O)Nc2cc(S(=O)(=O)N3CCCCC3)ccc2C)c1	–	11.2µM	–	–
COc1ccc(C2=Nn3c(nnc3-c3ccncc3)SC2)cc1	–	–	–	–
CCOC(=O)c1cnn(-c2ccc(C(=O)Nc3cccc(C(C)=O)c3)cc2)c1N	·	–	–	·
COc1ccc(S(=O)(=O)N(CCc2ccccc2)CC(=O)Nc2ccc(C)c(C)c2)cc1OC	·	?	–	·
O=C1c2ccccc2CCCC12N=NCC2c1cccc2ccccc12 (stereo not drawn)	–	7.1µM	–	–
COc1ccc(-c2onc(C)c2C)cc1S(=O)(=O)N1CCc2ccccc21	·	–	–	·
COc1ccc(C(=O)Cc2nnc(C)s2)c(OC)c1	11.2µM	–	–	–
SMILES	BRCA1 expr up	GLP-1R inv ag	GLP1R cytotox	GLP-1R agonist
Cc1c(C)n(Cc2ccccc2)c2ccc(C(=O)NCCCN3CCOCC3)cc12	–	1µM	–	–
Cc1cc(C(=O)NNC(=O)c2c(-c3c(Cl)cccc3Cl)noc2C)no1	–	–	–	–
C=CCn1c(SCC(=O)NCC2CCCO2)nc2sc(CC)cc2c1=O (stereo not drawn)	–	–	–	–
CC(=O)Nc1cc(C(C)C)c(O)c(C(C)C)c1	–	–	–	–
COc1ccc(Cl)cc1NC(=O)CN(C)C(C)C(=O)NCC1CCCCC1 (stereo not drawn)	–	–	–	–
O=C(N/N=C/c1ccc[nH]1)c1sc2ccccc2c1Cl	–	10µM	?	–
CSc1ccccc1OCc1cc(C(=O)NCc2cccc(C)n2)no1	6.3µM	–	–	–
CO/N=C(/CNC(=O)c1ccc(F)cc1)c1ccc(Cl)cc1	–	8.91µM	–	–
CCCc1nnc(NC(=S)Nc2ccccc2)s1	2.2µM	?	?	–
CC12CCC(C(=O)N3CCc4ccccc43)(CC1=O)C2(C)C (stereo not drawn)	–	13µM	–	–
CC(C)CC1Nc2ncnc(N3CCCCC3)c2N(Cc2ccccc2)C1=O (stereo not drawn)	–	?	–	–
CCOC(=O)c1ccc(N2C(=O)C(O)=C(C(C)=O)C2c2ccccc2)cc1 (stereo not drawn)	–	–	–	–

Source: PubChem BioAssay (National Center for Advancing Translational Sciences (NCATS))
